Consider 16 compounds from PubChem BioAssay (EPA / NIEHS).

Inconclusive results are not listed. Active and inactive are the calls of the source. How the source made its calls, unless noted: active means hit-call score of the fitted dose curve at least 0.9, where 1 is the maximum; inactive means score below 0.9.

The target in experiment [1] is human RAR-related Orphan Receptor gamma (RORg), RORC (gene 6097) (UniProt P51449). Briefly: ATG_RORg_TRANS: Attagene TRANS-FACTORIAL HepG2 Assay for human RAR-related Orphan Receptor gamma (RORg) (AID 2283011; active means hit-call score of the fitted dose curve at least 0.9, where 1 is the maximum). Put shortly: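 Readout: reporter transcript induction (RT-PCR, fluorescent primer extension, capillary electrophoresis) after 24 h compound exposure of transiently transfected HepG2 cells carrying a RORg-Gal4 chimera and GAL4-UAS reporters; DMSO served as baseline, with increasing signal fitted.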

The target in experiment [2] is Retinoic acid receptor RXR-alpha (Homo sapiens) (UniProt P19793). Kind of experiment: ATG_RXRa_TRANS: Attagene TRANS-FACTORIAL HepG2 Assay for human Retinoid X Receptor alpha (RXRa) (AID 2283012; active means hit-call score of the fitted dose curve at least 0.9, where 1 is the maximum). Put shortly:
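HepG2 cells transiently transfected with GAL4-UAS reporter units and chimeric RXRa-Gal4 protein, treated 24 h. Reporter mRNA measured by RT-PCR, fluorescent labelling, HpaI digestion and capillary electrophoresis. Induction fitted against DMSO.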

Experiment [3] concerns the target human Retinoid X Receptor beta (RXRb), RXRB (gene 6257) (UniProt P28702). Kind of experiment: ATG_RXRb_TRANS: Attagene TRANS-FACTORIAL HepG2 Assay for human Retinoid X Receptor beta (RXRb) (AID 2283013; active means hit-call score of the fitted dose curve at least 0.9, where 1 is the maximum). Put shortly: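 HepG2 cells were transiently transfected with multiplexed GAL4-UAS reporters and a chimeric RXRb-Gal4 construct, then exposed for 24 h. Reporter mRNA was quantified by RT-PCR, FAM labeling, HpaI digestion and capillary electrophoresis; gain of signal was scored against DMSO.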

The target of experiment [4] is human Thyroid Receptor alpha (THRa1), THRA (gene 7067) (UniProt P10827). Kind of experiment: ATG_THRa1_TRANS: Attagene TRANS-FACTORIAL HepG2 Assay for human Thyroid Receptor alpha (THRa1) (AID 2283014; active means hit-call score of the fitted dose curve at least 0.9, where 1 is the maximum). Put shortly:
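HepG2 cells transiently transfected with multiplexed GAL4-UAS reporter units for exogenous chimeric THRa1-Gal4; reporter mRNA measured 24 h after dosing by RT-PCR, 6-FAM labelling, HpaI digestion and capillary electrophoresis. Gain-of-signal fitted versus DMSO baseline.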

Read-out in experiment [5]: E-selectin (Homo sapiens) (UniProt P16581)
Kind of experiment: BSK_3C_Eselectin: BioMAP Diversity Plus: 3C Assay for Eselectin Biomarker Activity (AID 2283015). The conditions noted are these: primary human endothelial cells (HUVEC); actives raise or lower the signal. Put shortly: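 Primary human umbilical vein endothelial cells (3C system) were dosed with chemical and cell-surface E-selectin measured by ELISA 24 h later. Bidirectional curve fitting used DMSO as negative control and baseline.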

Read-out in experiment [6]: Interleukin-1 alpha (IL1a), IL1A (gene 3552)
Kind of experiment: BSK_BE3C_IL1a: BioMAP Diversity Plus: BE3C Assay for Interleukin-1 alpha (IL1a) Biomarker Activity (AID 2283016). To be noted: primary human bronchial epithelial cells; actives raise or lower the signal. A digest of the protocol:
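Human primary bronchial epithelial cells, 24 h chemical exposure; IL-1a quantified by ELISA, fitted bidirectionally against DMSO. Cytotoxicity assessed in parallel by SRB total-protein staining at the time of measurement.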

Read-out in experiment [7]: Monocyte Chemoattractant Protein-1 (MCP1), CCL2 (gene 6347)
Kind of experiment: BSK_4H_MCP1: BioMAP Diversity Plus: 4H Assay for Monocyte Chemoattractant Protein-1 (MCP1) Biomarker Activity (AID 2283018). To be noted: primary human endothelial cells (HUVEC); actives raise or lower the signal. Put shortly:
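Human umbilical vein endothelial cells (4H system) exposed to chemicals for 24 h in 96-well format. MCP-1 measured by ELISA; bidirectional fitting against DMSO, with SRB total-protein staining in parallel cultures for cytotoxicity.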

Read-out in experiment [8]: Interleukin-8 (IL8), CXCL8 (gene 3576)
Briefly: BSK_3C_IL8: BioMAP Diversity Plus: 3C Assay for Interleukin-8 (IL8) Biomarker Activity (AID 2283020). To be noted: primary human endothelial cells (HUVEC); actives raise or lower the signal. Put shortly:
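Primary human umbilical vein endothelial cells were dosed for 24 h. IL-8 was quantified by ELISA and fitted bidirectionally against DMSO. Cytotoxicity was assessed in parallel cultures by SRB staining at 560 nm.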

Read-out in experiment [9]: Monokine induced gamma interferon (MIG), CXCL9 (gene 4283)
Briefly: BSK_3C_MIG: BioMAP Diversity Plus: 3C Assay for Monokine induced gamma interferon (MIG) Biomarker Activity (AID 2283021). To be noted: primary human endothelial cells (HUVEC); actives raise or lower the signal. A digest of the protocol:
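HUVEC primary endothelial cultures dosed with chemical; MIG quantified by ELISA at 24 h. Data fitted bidirectionally against DMSO control, with parallel SRB total-protein staining for cytotoxicity.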

Experiment [10] concerns the target human Vitamin D Receptor (VDR), VDR (gene 7421) (UniProt P11473). Briefly: ATG_VDR_TRANS: Attagene TRANS-FACTORIAL HepG2 Assay for human Vitamin D Receptor (VDR) (AID 2283022; active means hit-call score of the fitted dose curve at least 0.9, where 1 is the maximum). A digest of the protocol:
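HepG2 cells were transiently transfected with multiple GAL4-UAS reporter units, so signal reflects exogenous chimeric receptor-Gal4 activity. After 24 h compound exposure, reporter mRNA was measured by RT-PCR, fluorescent labelling and capillary electrophoresis, fitted for gain of signal versus DMSO.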

A short description of experiment [11]: BSK_3C_SRB: Viability Assessment in the BioMAP Diversity Plus: 3C Assay (AID 2283023).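 Further: fitted both ways against DMSO so a hit may be signal rise or drop.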 To be noted: primary human endothelial cells (HUVEC). Put shortly: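 Primary human umbilical vein endothelial cells in the 3C system were read 24 h after compound dosing. Total protein was stained with 0.1% sulforhodamine B after 10% TCA fixation and read at 560 nm, with bidirectional fitting against DMSO as baseline.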

Read-out in experiment [12]: Matrix Metallopeptidase 1 (MMP1), MMP1 (gene 4312)
Kind of experiment: BSK_BE3C_MMP1: BioMAP Diversity Plus: BE3C Assay for Matrix Metallopeptidase 1 (MMP1) Biomarker Activity (AID 2283024). The conditions noted are these: primary human bronchial epithelial cells; actives raise or lower the signal. A digest of the protocol: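 Human primary bronchial epithelial cells (BE3C system) dosed for 24 h; MMP-1 quantified by ELISA. Bidirectional fit against DMSO; cytotoxicity tracked in parallel cultures by SRB total-protein staining.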

Experiment [13] can be described thus: BSK_3C_Vis: BioMAP Diversity Plus: 3C Assay for Morphology Visualization (AID 2283025).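 Further: fitted both ways so gain or loss versus DMSO counts.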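 On AC50: light microscopy image of cell morphology used as background control.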 The conditions noted are these: primary human endothelial cells (HUVEC). A digest of the protocol: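 Human umbilical vein endothelial cell morphology was inspected by light microscopy 24 h after chemical dosing; scored bidirectionally relative to DMSO.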
Read-out in experiment [14]: Pselectin, SELP (gene 6403)
Briefly: BSK_4H_Pselectin: BioMAP Diversity Plus: 4H Assay for Pselectin Biomarker Activity (AID 2283026). The conditions noted are these: primary human endothelial cells (HUVEC); actives raise or lower the signal. Put shortly: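 Primary human umbilical vein endothelial cells were treated 24 h, and cell-surface P-selectin was then quantified by ELISA. Bidirectional fit versus DMSO; cytotoxicity checked in parallel cultures by SRB total-protein staining.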

Experiment [15] is described as follows: BSK_4H_SRB: Viability Assessment in the BioMAP Diversity Plus: 4H Assay (AID 2283027).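 Further: cells exposed to compound for 24 h before staining.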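 On AC50: curves fitted both ways versus DMSO so AC50 may be loss or gain.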 The conditions noted are these: primary human endothelial cells (HUVEC). Put shortly: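 Absorbance at 560 nm of SRB-stained total protein served as the viability read-out in confluent primary human umbilical vein endothelium 24 h after chemical treatment. Curves were fitted bidirectionally against DMSO as negative control.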

Experiment [16] in a line: BSK_BE3C_SRB: Viability Assessment in the BioMAP Diversity Plus: BE3C Assay (AID 2283028). The conditions noted are these: primary human bronchial epithelial cells. Put shortly:
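Human primary bronchial epithelial cells were exposed to test chemicals for 24 h. Total protein in parallel cultures was then measured by staining with 0.1% sulforhodamine B after 10% TCA fixation, with absorbance read at 560 nm. Activity was fitted bidirectionally against DMSO.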

Read-out in experiment [17]: Thrombomodulin, THBD (gene 7056)
Kind of experiment: BSK_3C_Thrombomodulin: BioMAP Diversity Plus: 3C Assay for Thrombomodulin Biomarker Activity (AID 2283029). To be noted: primary human endothelial cells (HUVEC); actives raise or lower the signal. Put shortly:
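Human umbilical vein endothelial cells were exposed to chemicals for 24 h; cell-surface thrombomodulin quantified by ELISA, with bidirectional fitting against DMSO baseline.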

Read-out in experiment [18]: Urokinase-type plasminogen activator receptor (uPAR), PLAUR (gene 5329)
Kind of experiment: BSK_4H_uPAR: BioMAP Diversity Plus: 4H Assay for Urokinase-type plasminogen activator receptor (uPAR) Biomarker Activity (AID 2283030). The conditions noted are these: primary human endothelial cells (HUVEC); actives raise or lower the signal. Put shortly: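 Primary human umbilical vein endothelial cells were exposed to chemical for 24 h before cell-surface uPAR was quantified by ELISA. Activity was fitted bidirectionally against the DMSO negative control baseline.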

Read-out in experiment [19]: Monocyte Chemoattractant Protein-1 (MCP1), CCL2 (gene 6347)
Briefly: BSK_3C_MCP1: BioMAP Diversity Plus: 3C Assay for Monocyte Chemoattractant Protein-1 (MCP1) Biomarker Activity (AID 2283017). The conditions noted are these: primary human endothelial cells (HUVEC); actives raise or lower the signal. Put shortly: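 Primary human umbilical vein endothelial cells (3C system) were exposed to test chemical for 24 h, after which MCP-1 was quantified by ELISA. Activity was fitted bidirectionally against DMSO as negative control and baseline.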

Chain of human Thyroid Receptor alpha (THRa1), THRA (gene 7067) (P10827 whole entry, looked up, the tested form may be a part): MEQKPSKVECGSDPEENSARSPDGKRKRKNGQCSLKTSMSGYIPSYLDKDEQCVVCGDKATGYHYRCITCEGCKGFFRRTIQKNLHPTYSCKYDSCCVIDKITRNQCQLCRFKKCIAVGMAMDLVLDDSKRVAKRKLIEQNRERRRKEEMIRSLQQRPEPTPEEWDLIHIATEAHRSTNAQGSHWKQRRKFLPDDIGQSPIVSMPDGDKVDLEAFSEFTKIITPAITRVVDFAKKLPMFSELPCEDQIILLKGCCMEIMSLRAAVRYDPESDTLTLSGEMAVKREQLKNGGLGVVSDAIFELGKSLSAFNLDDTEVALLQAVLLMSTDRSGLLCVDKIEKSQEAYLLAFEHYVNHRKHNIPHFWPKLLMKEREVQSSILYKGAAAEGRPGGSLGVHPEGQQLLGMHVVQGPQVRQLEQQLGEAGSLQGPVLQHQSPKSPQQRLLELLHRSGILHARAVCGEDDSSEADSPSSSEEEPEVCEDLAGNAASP
Chain of E-selectin (Homo sapiens) (P16581 whole entry, looked up): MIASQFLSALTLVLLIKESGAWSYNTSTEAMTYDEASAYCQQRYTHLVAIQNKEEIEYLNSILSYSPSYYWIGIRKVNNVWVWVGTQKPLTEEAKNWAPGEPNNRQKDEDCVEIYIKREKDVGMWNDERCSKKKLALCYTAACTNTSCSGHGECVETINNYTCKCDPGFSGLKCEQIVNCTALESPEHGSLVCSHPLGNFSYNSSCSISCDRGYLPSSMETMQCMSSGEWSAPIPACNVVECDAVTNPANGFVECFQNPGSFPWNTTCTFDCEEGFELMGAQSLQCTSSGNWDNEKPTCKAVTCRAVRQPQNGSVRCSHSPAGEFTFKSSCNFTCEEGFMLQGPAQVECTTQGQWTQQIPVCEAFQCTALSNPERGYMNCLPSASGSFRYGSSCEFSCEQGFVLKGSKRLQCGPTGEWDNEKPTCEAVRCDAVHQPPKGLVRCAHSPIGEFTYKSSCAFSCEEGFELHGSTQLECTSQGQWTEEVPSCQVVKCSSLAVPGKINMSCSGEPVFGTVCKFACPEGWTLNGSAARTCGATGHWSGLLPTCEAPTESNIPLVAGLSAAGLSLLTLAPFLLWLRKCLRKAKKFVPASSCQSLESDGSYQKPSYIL
Chain of human Retinoid X Receptor beta (RXRb), RXRB (gene 6257) (P28702 whole entry, looked up, the tested form may be a part): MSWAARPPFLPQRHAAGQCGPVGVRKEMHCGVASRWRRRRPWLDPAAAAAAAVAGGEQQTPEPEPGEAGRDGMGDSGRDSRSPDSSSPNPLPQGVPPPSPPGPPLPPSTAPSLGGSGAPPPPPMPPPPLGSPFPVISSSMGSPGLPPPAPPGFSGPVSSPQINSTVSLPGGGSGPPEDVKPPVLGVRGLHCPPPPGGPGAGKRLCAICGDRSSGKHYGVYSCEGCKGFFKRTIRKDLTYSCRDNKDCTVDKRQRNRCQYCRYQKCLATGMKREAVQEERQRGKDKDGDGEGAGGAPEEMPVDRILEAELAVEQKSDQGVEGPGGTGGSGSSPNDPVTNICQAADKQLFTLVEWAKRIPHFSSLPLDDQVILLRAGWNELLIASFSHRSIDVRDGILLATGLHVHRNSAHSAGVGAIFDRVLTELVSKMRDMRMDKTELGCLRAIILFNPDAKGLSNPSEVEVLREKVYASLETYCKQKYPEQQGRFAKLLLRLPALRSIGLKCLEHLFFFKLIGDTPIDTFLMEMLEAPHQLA
Chain of human Vitamin D Receptor (VDR), VDR (gene 7421) (P11473 whole entry, looked up, the tested form may be a part): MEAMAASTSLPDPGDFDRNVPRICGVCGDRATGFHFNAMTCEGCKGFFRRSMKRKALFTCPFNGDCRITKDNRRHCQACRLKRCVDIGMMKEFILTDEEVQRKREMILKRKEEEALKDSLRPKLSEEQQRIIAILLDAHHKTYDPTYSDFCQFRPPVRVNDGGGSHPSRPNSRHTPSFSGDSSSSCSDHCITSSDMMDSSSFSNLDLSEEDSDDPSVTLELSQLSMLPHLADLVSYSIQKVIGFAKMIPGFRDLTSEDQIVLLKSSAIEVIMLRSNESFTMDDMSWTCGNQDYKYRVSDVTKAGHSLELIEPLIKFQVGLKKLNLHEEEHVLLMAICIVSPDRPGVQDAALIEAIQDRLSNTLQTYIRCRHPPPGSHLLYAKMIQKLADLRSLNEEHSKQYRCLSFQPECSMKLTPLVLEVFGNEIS
Chain of human RAR-related Orphan Receptor gamma (RORg), RORC (gene 6097) (P51449 whole entry, looked up, the tested form may be a part): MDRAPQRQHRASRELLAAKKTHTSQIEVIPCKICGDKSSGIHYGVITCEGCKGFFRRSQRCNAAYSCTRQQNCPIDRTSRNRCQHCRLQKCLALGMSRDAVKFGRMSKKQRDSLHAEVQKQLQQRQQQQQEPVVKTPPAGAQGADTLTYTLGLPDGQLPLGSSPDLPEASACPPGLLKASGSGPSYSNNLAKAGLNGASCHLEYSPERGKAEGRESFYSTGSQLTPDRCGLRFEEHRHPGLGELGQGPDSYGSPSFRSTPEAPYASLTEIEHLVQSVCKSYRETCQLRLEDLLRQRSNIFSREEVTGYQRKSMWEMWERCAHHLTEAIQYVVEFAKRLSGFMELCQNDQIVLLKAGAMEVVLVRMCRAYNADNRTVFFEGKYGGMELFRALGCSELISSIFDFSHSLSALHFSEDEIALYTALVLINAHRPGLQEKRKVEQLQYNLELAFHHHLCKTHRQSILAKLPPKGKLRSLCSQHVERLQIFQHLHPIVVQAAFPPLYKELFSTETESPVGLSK
Chain of Retinoic acid receptor RXR-alpha (Homo sapiens) (P19793 whole entry, looked up, the tested form may be a part): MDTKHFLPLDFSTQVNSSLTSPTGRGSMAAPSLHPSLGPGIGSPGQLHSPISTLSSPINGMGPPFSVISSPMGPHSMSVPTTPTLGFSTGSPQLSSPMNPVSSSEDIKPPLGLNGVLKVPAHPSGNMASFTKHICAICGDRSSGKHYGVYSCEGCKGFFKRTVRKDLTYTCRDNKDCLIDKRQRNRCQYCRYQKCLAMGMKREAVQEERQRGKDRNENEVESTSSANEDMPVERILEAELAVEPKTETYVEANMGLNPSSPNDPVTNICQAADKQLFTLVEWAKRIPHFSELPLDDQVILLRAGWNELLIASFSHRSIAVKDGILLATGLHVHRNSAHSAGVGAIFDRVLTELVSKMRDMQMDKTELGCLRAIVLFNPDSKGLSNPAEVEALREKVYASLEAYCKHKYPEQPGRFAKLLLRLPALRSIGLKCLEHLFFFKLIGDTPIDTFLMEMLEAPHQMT

In the case of `CC(C)C(C)(N)C#N` (stereo not drawn), the compound was classed as inactive in [1], in experiment [2] and in experiment [3].
Regarding `CCOc1cc(C=O)ccc1O`, the compound was called inactive in experiment [1], in [2], in experiment [3] and in experiment [4].
On to `Nc1c(Oc2ccccc2)cc(O)c2c1C(=O)c1ccccc1C2=O`, for which the compound was classed as inactive in experiment [1], in experiment [2], in experiment [4], in experiment [5], in [6] and in experiment [7]. Also, the outcome in experiment [8], in experiment [9], in experiment [10], in experiment [11], in [13] and in experiment [14] was inactive. Also, the result in experiment [15], in [16], in [17] and in [18] was inactive. Besides, the AC50 (usually the concentration at which the activity in the assay is half-maximal) in experiment [3] was 17.4 µM (active); in experiment [12], 5.87 µM (active).
With `CC(C)(C)c1ccccc1O`, the compound was called inactive in experiment [1], in experiment [4], in experiment [5], in experiment [6], in experiment [19] and in experiment [7]. Moreover, the outcome in [8], in experiment [9], in experiment [10], in [11], in experiment [12] and in experiment [13] was inactive. Besides, the outcome in [14], in experiment [15], in [16], in experiment [17] and in experiment [18] was inactive. Moreover, the AC50 is 100 µM (active) in experiment [2] and 10.6 µM (active) in experiment [3].
With `CCCCCCCCCCBr`, the outcome in experiment [1] and in [2] was inactive. In [3], the AC50 is 100 µM (active).
As to `C[As+](C)(C)CC(=O)[O-]`, in experiment [1], the outcome was inactive.
`ClCc1ccccc1Cl`: in [1], the call was inactive.
As to `O=[N+]([O-])c1ccc(Cl)c([N+](=O)[O-])c1`, the compound was classed as inactive in [1].
For `CCCSP(=S)(OCC)Oc1ccc(Cl)cc1Cl` (stereo not drawn), the outcome in experiment [1] and in experiment [2] was inactive. In addition, the AC50 in experiment [3] was 27 µM (active).
On to `C#CCOC(=O)/C=C(C)/C=C/CC(C)CCCC(C)C` (stereo not drawn), for which the compound was called inactive in experiment [1], in [6], in experiment [9], in experiment [12], in experiment [16] and in experiment [17]. The result in experiment [18] was inactive. The AC50 is 14.1 µM (active) in experiment [2]; 3.9 µM (active) in experiment [3]; 6.38 µM (active) in experiment [5]; 13.4 µM (active) in experiment [7]; 0.0524 µM (active) in [8]; 32.1 µM (active) in experiment [11]. Besides, the AC50 in experiment [13] was 39.8 µM (active); in [14], 20 µM (active); in experiment [15], 33.2 µM (active).
Regarding `O=C(NC(=O)c1c(F)cccc1F)Nc1cc(Cl)c(F)c(Cl)c1F`, in experiment [1], the call was inactive.
`CC1(C)COP(Oc2ccccc2)OC1`: the result in experiment [1], in experiment [2] and in experiment [3] was inactive.
In the case of `CN(CCCC(O)c1cccnc1)N=O` (stereo not drawn), the call in experiment [1], in [2] and in [3] was inactive.
Take `OC(Cc1ccccc1Cl)(Cn1cncn1)C1(Cl)CC1` (stereo not drawn): the outcome in [1], in experiment [2], in experiment [3], in experiment [4], in experiment [5] and in experiment [6] was inactive. For the same compound, the outcome in experiment [7], in experiment [8], in experiment [9], in experiment [10], in experiment [11] and in experiment [12] was inactive. Also, the outcome in [13], in [14], in experiment [15], in [16], in experiment [17] and in [18] was inactive.
As for `C[CH2][Hg][S]c1ccccc1C(=O)O`, the outcome in experiment [1], in [2], in experiment [4] and in [10] was inactive. The AC50 in experiment [3] was 1.72 µM (active).
`O=c1[nH]c(=O)n(Cl)c(=O)n1Cl`: the result in experiment [1], in experiment [2], in [3] and in experiment [4] was inactive.
